# Laboratory results: PubChem BioAssay (NCATS)
# Inconclusive results are not listed. Entries that show only a call come without a potency. The source made the active and inactive calls. Unless noted, calls come from the whole dose curve; as a rule, active = well fitted curve in the direction sought with a large enough effect; inconclusive = small, poorly fitted or top-dose-only effect, or another doubt; inactive = no such curve, though single readings can be large; an effect the other way counts as inactive or inconclusive.
# Experiments:
# [1] = Cytotoxicity counterscreen for NFkB agonists and antagonists (AID 624476);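 note: cells exposed to compound for 48 hours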; note: potency is the fitted concentration of half-maximal effect
# [2] = qHTS Assay for Identification of Small Molecule Agonists for NFkB Signaling Pathway. (AID 624478);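 note: compounds tested together with TNF alpha at its EC50 of 10 pM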
# Method in brief: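 Cells carrying an NFkB response element-driven beta-lactamase gene are co-treated with compound and 10 pM TNF alpha for 5 h, and reporter activity is then read as 460 and 530 nm fluorescence.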
# [3] = qHTS Assay for Identification of Small Molecule Antagonists for NFkB Signaling Pathway. (AID 624479; calls by dose curve;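 note: pathway stimulated with TNF alpha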; note: potency is the fitted concentration of half-maximal effect)
Compound,Potency [1],outcome [2],Potency [3]
CCCCOCCOc1nc(-c2ccc(C(=O)O)c(F)c2)sc1C,inactive,inactive,inactive
CN1C(=O)C(Cc2c[nH]c3ccccc23)NC1=S (centres undefined),inactive,inactive,inactive
C[C@@H](O[C@H]1OCCN(Cc2n[nH]c(=O)[nH]2)[C@@H]1c1ccc(F)cc1)c1cc(C(F)(F)F)cc(C(F)(F)F)c1,29.6 µM (active),inactive,23.7 µM (active)
CC1=C[C@@H]2[C@@H]([C@@H](O)C[C@@]3(C)[C@H]2C[C@@H](C)[C@]3(O)C(=O)CO)[C@@]2(C)Cc3cnn(-c4ccccc4)c3C=C12,,inactive,
COc1ccc2c(c1)CC[C@H]1[C@@H]2CC[C@]2(C)[C@@H](NCCCCCCN3C(=O)C=CC3=O)CC[C@H]12,inactive,inactive,inactive
Cc1nn(Cc2ccccc2Cl)c(C)c1CN(C)CC(O)COc1ccc(Cl)cc1 (centres undefined),inactive,inactive,inactive
COc1cc2nccc(Oc3ccc(NC(=O)Nc4cc(C)on4)c(Cl)c3)c2cc1OC,inactive,inactive,16.8 µM (active)
Cc1ccc(NC(=O)c2ccc(CN3CCN(C)CC3)cc2)cc1Nc1nc(-c2cccnc2)cs1,inactive,inactive,16.8 µM (active)
COc1nc(C)cnc1NS(=O)(=O)c1cccnc1-c1ccc(-c2nnco2)cc1,inactive,inactive,inactive
CC(O)=C(C#N)C(=O)Nc1ccc(C(F)(F)F)cc1,,inactive,1.88 µM (active)
CNC(=O)c1cc(Oc2ccc(NC(=O)Nc3ccc(Cl)c(C(F)(F)F)c3)c(F)c2)ccn1,5.26 µM (active),inactive,5.95 µM (active)
Nc1ccc(-c2ccc3ncc4ccc(=O)n(-c5cccc(C(F)(F)F)c5)c4c3c2)cn1,0.833 µM (active),inactive,4.73 µM (active)
CNC(=O)c1cc(COc2nnc(Nc3ccc(Cl)cc3)c3ccoc23)ccn1,,,26.6 µM (active)
COc1ccc(CCN(C)CCCOc2ccc(S(=O)(=O)c3[nH]c4ccccc4c3C(C)C)cc2)cc1OC,,inactive,
CC(C)Oc1cc(Nc2nc(N[C@@H](C)c3ccc(F)cn3)ncc2Cl)[nH]n1,2.96 µM (active),inactive,14.9 µM (active)
CC(C)C[C@@H](C(=O)N[C@H](C(=O)OC1CCCC1)c1ccccc1)[C@H](O)C(=O)NO,inactive,inactive,inactive
O=C1CN2Cc3c(ccc(Cl)c3Cl)N=C2N1,inactive,inactive,inactive
